The source of these data is PMC5700166.

In the experiment the target is T1, GST-Nv-NF-kB (Ser allele) (Nematostella vectensis, UniProt A7UNT2 2-411).
T1 sequence: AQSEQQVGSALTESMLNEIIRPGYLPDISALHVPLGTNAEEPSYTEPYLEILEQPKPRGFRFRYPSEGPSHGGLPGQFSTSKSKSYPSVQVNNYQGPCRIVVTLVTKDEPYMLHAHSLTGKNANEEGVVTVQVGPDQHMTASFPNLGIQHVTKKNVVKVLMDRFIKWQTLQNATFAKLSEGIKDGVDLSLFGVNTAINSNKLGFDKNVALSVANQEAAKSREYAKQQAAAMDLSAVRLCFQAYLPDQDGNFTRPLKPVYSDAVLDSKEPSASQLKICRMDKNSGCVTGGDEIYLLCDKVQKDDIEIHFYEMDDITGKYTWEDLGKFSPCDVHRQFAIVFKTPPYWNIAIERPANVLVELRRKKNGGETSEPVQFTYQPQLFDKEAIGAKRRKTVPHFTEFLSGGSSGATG
The experiment is described as follows: protein-binding microarray (PBM); PBM: ~300 nM protein, 6 mM HEPES pH 7.8, 80 mM KCl, 0.5 mM EDTA, 0.5 mM EGTA, 6% glycerol, 35 ng/ul poly-dIdC, 1% milk, 1 h, room temperature; Ap Aiptasia and Nv Nematostella (sea anemones) / Co Capsaspora / Aq Amphimedon (sponge) / Dm Drosophila / Hu human; RHD is the Rel homology domain; high values mean tight binding. Conditions: dsDNA, one strand shown.
“CCGATTAACATCACAGCAGTACCTGATGTTAATCGGGTCTTGATTCGCTTGACGCTGCTG”: the binding signal was 3.01 z-score. With “CCGATTAACATCAGAACATCCCCTGATGTTAATCGGGTCTTGATTCGCTTGACGCTGCTG” the figure was 6.48 z-score; with “CCGATTAACATCAATCCACCCCCTGATGTTAATCGGGTCTTGATTCGCTTGACGCTGCTG”, 3.94 z-score.

Regarding “CCGATTAACATCAGGATATCCCCTGATGTTAATCGGGTCTTGATTCGCTTGACGCTGCTG”, the binding signal stood at 6.27 z-score. As to “CCGATTAACATCAAGGGGGGTTATGATGTTAATCGGGTCTTGATTCGCTTGACGCTGCTG”, the binding signal came out at 5.24 z-score.

Regarding “CCGATTAACATCACACTCCCCCCTGATGTTAATCGGGTCTTGATTCGCTTGACGCTGCTG”, the binding signal is 4.56 z-score. “CCGATTAACATCACTTTGGGAAATGATGTTAATCGGGTCTTGATTCGCTTGACGCTGCTG” returned a binding signal of 1.89 z-score.

The sequence “CCGATTAACATCAGTTGTCCCGCTGATGTTAATCGGGTCTTGATTCGCTTGACGCTGCTG” displayed a binding signal of 1.42 z-score. With “CCGATTAACATCAGAAAAACACCTGATGTTAATCGGGTCTTGATTCGCTTGACGCTGCTG” the figure was 4.39 z-score. “CCGATTAACATCAGATCCCCCCCTGATGTTAATCGGGTCTTGATTCGCTTGACGCTGCTG” showed a binding signal of 5.97 z-score. Turning to “CCGATTAACATCAGGGGGGAGAATGATGTTAATCGGGTCTTGATTCGCTTGACGCTGCTG”, the binding signal turned out to be 6.04 z-score.

On to “CCGATTAACATCAAGAGTCCCCCTGATGTTAATCGGGTCTTGATTCGCTTGACGCTGCTG”, for which the binding signal worked out at 5.78 z-score. The same measure for “CCGATTAACATCAGGGACTTTAATGATGTTAATCGGGTCTTGATTCGCTTGACGCTGCTG”: 6.21 z-score; for “CCGATTAACATCAAGGAATTCCCTGATGTTAATCGGGTCTTGATTCGCTTGACGCTGCTG”: 6.37 z-score.
